CendR NRP1 mod: modulators of CendR peptide binding to NRP-1, primary screen, biochemical, fluorescence polarization, uHTS | FAM-RPARPAR peptide binding to NRP-1 | inhibition, % at 25 µM | actives 0.85% (n = 360,000) | AID 602438, 2012;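 active means inhibition or corrected inhibition above about 18%, plus a signal ratio from 0.5 to 1.5, limit read from the data, passing the limit was not always enough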
Target sequence (O14786 whole entry, looked up): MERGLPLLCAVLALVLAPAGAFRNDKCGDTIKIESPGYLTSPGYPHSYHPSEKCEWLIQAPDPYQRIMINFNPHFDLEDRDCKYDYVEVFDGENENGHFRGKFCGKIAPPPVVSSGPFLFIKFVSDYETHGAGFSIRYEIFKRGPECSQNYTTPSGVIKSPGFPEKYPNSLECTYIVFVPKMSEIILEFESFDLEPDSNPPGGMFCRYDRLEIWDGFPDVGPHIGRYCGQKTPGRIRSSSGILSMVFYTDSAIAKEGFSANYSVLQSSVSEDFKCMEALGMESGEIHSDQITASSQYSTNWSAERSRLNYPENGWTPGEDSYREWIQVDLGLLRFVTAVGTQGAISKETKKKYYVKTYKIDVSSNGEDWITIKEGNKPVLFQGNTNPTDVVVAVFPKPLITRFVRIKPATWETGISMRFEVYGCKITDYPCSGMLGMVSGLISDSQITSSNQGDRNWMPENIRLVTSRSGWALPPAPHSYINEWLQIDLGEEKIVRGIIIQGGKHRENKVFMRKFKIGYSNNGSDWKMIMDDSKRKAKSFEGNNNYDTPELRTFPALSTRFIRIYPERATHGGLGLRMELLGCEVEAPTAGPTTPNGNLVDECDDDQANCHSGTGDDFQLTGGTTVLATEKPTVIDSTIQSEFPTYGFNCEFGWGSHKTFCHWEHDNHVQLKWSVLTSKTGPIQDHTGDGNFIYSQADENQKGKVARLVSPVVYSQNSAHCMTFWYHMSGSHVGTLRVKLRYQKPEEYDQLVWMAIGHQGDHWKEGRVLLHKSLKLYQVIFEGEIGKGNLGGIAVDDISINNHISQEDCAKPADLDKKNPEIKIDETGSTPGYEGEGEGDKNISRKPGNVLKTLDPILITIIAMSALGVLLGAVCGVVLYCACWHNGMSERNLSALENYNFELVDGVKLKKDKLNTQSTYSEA
HGIII-sPLA2 inh: human group III sPLA2 inhibitors, primary screen, biochemical, QFRET, BODIPY PC-A2 liposome substrate; inhibition, % at 12.2 µM; AID 743126, 2013; QFRET BODIPY PC-A2 liposome hydrolysis, fluorescence; actives 0.56% (n = 370,000);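 active means inhibition above mean plus 3 SD of compounds lying within the high and low control bounds, cut at about 19% in these data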;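 further: 0% = median of test compound wells and 100% = no enzyme DMSO wells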
ADAM17 inh: ADAM17 inhibitors, primary screen, biochemical, QFRET; actives 0.83% (n = 370,000); inhibition, % at 6.95 µM; Disintegrin and metalloproteinase domain-containing protein 17 (Homo sapiens), P78536; recombinant ADAM17, EDANS/DABCYL FRET peptide cleavage;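 active means inhibition above the mean of compounds lying between control limits plus 3 SD, set per campaign, cut at about 8.5% in these data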;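 further: 0% = DMSO-only wells as the low control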
proKLK7 act: proKLK7 zymogen activators, primary screen, biochemical, fluorescence intensity. Kallikrein-7 (Homo sapiens), P49862. purified proKLK7, EDANS-DABCYL substrate fluorescence; 100% is mature enzyme control, 0% vehicle. activation, % at 7 µM. actives 0.9% (n = 370,000). AID 652039, 2013;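 active means activation above the mean of all tested compounds plus 3 SD, computed per campaign excluding outliers beyond control limits, cut at about 13% in these data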
ADAM10 inh: human ADAM10 inhibitors, primary screen, biochemical, QFRET, HTS | recombinant ADAM10, EDANS/DABCYL FRET peptide cleavage, 3 h | inhibition, % at 7 µM | actives 0.62% (n = 370,000) | AID 720582, 2013;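 active means inhibition above a per-campaign cutoff equal to the mean of compounds falling between control-based bounds plus 3 SD, cut at about 20% in these data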;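 further: 0% = DMSO wells while the 100% control is not disclosed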
ADAM10 ctr: ADAM10 inhibitors, counter-screen for ADAM17 exosite inhibitor project, biochemical, FRET, human ADAM10; shares compounds with ADAM17 inh; recombinant ADAM10, EDANS/DABCYL FRET peptide cleavage, 3 h; inhibition, % at 6.95 µM; actives 47% (n = 2,900); AID 743256, 2014;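 active means mean inhibition over the triplicate runs exceeds the activity threshold set in the earlier primary screen, cut at about 20% in these data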;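 further: 0% = DMSO wells and 100% = marimastat wells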
ADAM17 confirm: ADAM17 inhibitors, hit retest, confirmation, biochemical, QFRET peptide cleavage | AID 743257, 2014 | shares compounds with ADAM17 inh | inhibition, % at 6.95 µM | actives 65% (n = 2,900) | recombinant ADAM17, EDANS/DABCYL QFRET peptide cleavage;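 active means mean inhibition across replicates above the hit cutoff set in the primary screen, cut at about 8.5% in these data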;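 further: 0% = DMSO wells and 100% = marimastat wells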
An asterisk follows results filed as active; · = not tested or not shown. Compounds with a hit are over-represented: about 3.4% of the library has one in this group of screens.

SMILES	CendR NRP1 mod	HGIII-sPLA2 inh	ADAM17 inh	proKLK7 act	ADAM10 inh	ADAM10 ctr	ADAM17 confirm
Cc1nn(-c2ccccc2)c(N)c1N=Nc1ccccc1	-2.3	2.5	1.4	0.5	4.6	·	·
CCOc1ccccc1OCCCC(=O)N1CCN(S(=O)(=O)c2ccc(Cl)cc2)CC1	-7.4	-3.5	-3.1	0.2	-7.3	·	·
CCOC(=O)[C@@]12CCCC=C1N(CCc1ccc(Cl)cc1)C(=O)[C@H]2CC(=O)N1CCN(C(=O)c2ccco2)CC1	·	2.4	-0.3	-0.7	-6.1	·	·
Cc1cc(-c2ccccc2)n(-c2cc(N/N=C/c3ccccc3O)ncn2)n1	-1.3	-32.5	8.7*	-2.2	2.8	9.2	6.5
COc1ccc(C)cc1S(=O)(=O)N(CC(=O)NCc1ccc(Cl)cc1)Cc1ccccc1	-2.3	-19.1	9.7*	0.5	18.9	31.5*	17.3*
Cc1csc(NC(=O)CCn2c(=O)oc3ccc(Cl)cc32)n1	7.7	0.8	8.7*	0.1	-5.6	-2.9	1.2
Cc1ccccc1NC(=S)/C(=C(\[O-])c1cc(C)n(Cc2ccccc2Cl)c1C)[n+]1ccccc1	-13.2	-2.0	12.2*	-1.0	14.5	23.9*	9.4*
N#Cc1ccc(OCCCN2CCC(C(O)(C3=CCCC3)c3ccccc3)CC2)cc1 (centres undefined)	·	-27.6	3.9	1.0	1.0	·	·
O=S(=O)(c1ccc(F)cc1)N(CCO)CC(O)Cn1c2ccccc2c2ccccc21 (centres undefined)	-6.1	-40.6	9.0*	-0.4	14.9	7.0	6.4
COc1ccc(-c2nnc(SCC(=O)Nc3cccc4ccccc34)n2Cc2ccco2)cc1	·	-7.9	2.2	-1.4	3.3	·	·
C[C@@H](NC(=O)c1nc[nH]c1C(=O)N[C@@H](Cc1ccccc1)C(=O)OCc1ccccc1)c1ccccc1	11.9	-4.0	11.6*	-0.5	14.5	29.9*	16.7*
CN(C)c1ccc(C(CNS(=O)(=O)c2ccc3ccccc3c2)c2c[nH]c3ccccc23)cc1 (centres undefined)	-5.0	-20.2	9.1*	-4.8	19.0	25.9*	19.7*
CC1(C)S[C@@H]2[C@H](NC(=O)C(C(=O)O)c3ccccc3)C(=O)N2[C@H]1C(=O)O (some centres undefined)	-25.6	·	·	·	·	·	·
CCc1ccc(OCC2c3cc(OC)c(OC)cc3CCN2C(=S)NCCOC)cc1 (centres undefined)	5.4	-3.3	10.1*	-1.4	16.9	39.4*	21.1*
CC1(Cc2ccc(OC(F)(F)F)cc2)C(=O)Nc2c(Cl)ccc(Cl)c21 (centres undefined)	7.2	2.2	9.7*	-0.3	15.6	30.6*	15.3*
Cc1ccc(C2=NS(=O)(=O)N(C)C(C(=O)Nc3ccc4c(c3)OCO4)=C2)cc1	-11.7	-23.8	12.8*	0.9	11.1	19.5	13.7*
Cn1nc(C(C)(C)C)cc1N1C(=O)CCC1(C)C(=O)NC1CCCCC1 (centres undefined)	9.0	3.4	-0.3	0.1	3.0	·	·
COc1ccc(C(=O)c2c[nH]c3ccccc23)cc1	-129.4	-7.2	11.2*	0.8	12.9	-1.6	0.7
CC(C)(C)OC(=O)N(Cc1ccccc1)Cc1ccccc1OCc1ccc(NC(=O)C2CCC2)cc1	-7.5	-4.9	13.1*	-0.3	8.3	12.9	11.0*
COc1ccc(Nc2nc(N)nc(CSC(=S)N3CCCCC3C)n2)cc1 (centres undefined)	-4.8	-11.6	9.7*	0.8	11.1	12.8	10.0*

Screening data as filed in PubChem BioAssay.
